Experimental data taken from the supplement of paper PMC8728848.
Shown is part of a subset that was picked to be rich in the strongest signals.

Experiments:
Experiment in all cases: glycan array binding signal (z-score within array); higher = stronger binding
Details in all cases: glycan notation: IUPAC condensed, linker removed
[1] = molecular target: Fuc(a1-2)Gal(b1-3)GlcNAc(b1-3)GalNAc
How it was run: (§1)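 The binding signal is a Z-score computed within each array and averaged over linkers. Arrays of the same protein sequence at different concentrations or buffers were also averaged together. Data originate from 3228 arrays in the Consortium for Functional Glycomics database, kept only where the protein sequence was available.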

Fuc(a1-2)Gal(b1-4)Glc = molecular target: Fuc(a1-2)Gal(b1-4)Glc
How it was run: as §1

[2] = molecular target: Fuc(a1-2)Gal(b1-4)GlcNAc(b1-2)Man(a1-3)[Fuc(a1-2)Gal(b1-4)GlcNAc(b1-2)Man(a1-6)]Man(b1-4)GlcNAc(b1-4)GlcNAc
How it was run: as §1

[3] = molecular target: Fuc(a1-2)[Gal(a1-3)]Gal(b1-3)GalNAc
How it was run: as §1

[4] = molecular target: Fuc(a1-2)[Gal(a1-3)]Gal(b1-3)GlcNAc(b1-2)Man(a1-3)[Fuc(a1-2)[Gal(a1-3)]Gal(b1-3)GlcNAc(b1-2)Man(a1-6)]Man(b1-4)GlcNAc(b1-4)GlcNAc
How it was run: as §1

[5] = molecular target: Fuc(a1-2)[GalNAc(a1-3)]Gal(b1-3)GlcNAc(b1-2)Man(a1-3)[Fuc(a1-2)[GalNAc(a1-3)]Gal(b1-3)GlcNAc(b1-2)Man(a1-6)]Man(b1-4)GlcNAc(b1-4)[Fuc(a1-6)]GlcNAc
How it was run: as §1

[6] = molecular target: Fuc(a1-2)[GalNAc(a1-3)]Gal(b1-3)GlcNAc(b1-6)GalNAc
How it was run: as §1

[7] = molecular target: Fuc(a1-2)[GalNAc(a1-3)]Gal(b1-4)GlcNAc(b1-6)GalNAc
How it was run: as §1

[8] = molecular target: Fuc(a1-2)[GalNAc(a1-3)]Gal(b1-4)[Fuc(a1-3)]GlcNAc
How it was run: as §1

[9] = molecular target: Fuc(a1-2)[GalNAc(a1-3)]Gal(b1-4)[Fuc(a1-3)]GlcNAc(b1-3)GalNAc
How it was run: as §1

[10] = molecular target: Fuc(a1-3)[Gal(b1-4)]GlcNAc(b1-3)GalNAc
How it was run: as §1

[11] = molecular target: Fuc(a1-3)[Gal3S(b1-4)]Glc
How it was run: as §1

[12] = molecular target: Fuc(a1-3)[Gal3S(b1-4)]GlcNAc6S
How it was run: as §1

Fuc(a1-4)GlcNAc = molecular target: Fuc(a1-4)GlcNAc
How it was run: as §1

[13] = molecular target: Gal(a1-3)Gal(b1-3)GlcNAc(b1-6)GalNAc
How it was run: as §1

[14] = molecular target: Gal(a1-3)[Gal(a1-4)]Gal(b1-4)GlcNAc
How it was run: as §1

[15] = molecular target: Gal(a1-4)Gal(b1-4)GlcNAc(b1-2)Man(a1-3)[Gal(a1-4)Gal(b1-4)GlcNAc(b1-2)Man(a1-6)]Man(b1-4)GlcNAc(b1-4)GlcNAc
How it was run: as §1

Gal(b1-2)Gal = molecular target: Gal(b1-2)Gal
How it was run: as §1

[16] = molecular target: Gal(b1-3)GalNAc(b1-3)Gal(a1-4)Gal(b1-4)Glc
How it was run: as §1

[17] = molecular target: Gal(b1-3)GlcNAc(b1-2)[Gal(b1-3)GlcNAc(b1-6)]Man(a1-6)[Gal(b1-3)GlcNAc(b1-2)Man(a1-3)]Man(b1-4)GlcNAc(b1-4)GlcNAc
How it was run: as §1

[18] = molecular target: Gal(b1-3)GlcNAc(b1-3)Gal(b1-4)GlcNAc(b1-3)Gal(b1-4)GlcNAc(b1-2)[Gal(b1-3)GlcNAc(b1-3)Gal(b1-4)GlcNAc(b1-3)Gal(b1-4)GlcNAc(b1-6)]Man(a1-6)[Gal(b1-3)GlcNAc(b1-3)Gal(b1-4)GlcNAc(b1-3)Gal(b1-4)GlcNAc(b1-2)Man(a1-3)]Man(b1-4)GlcNAc(b1-4)[Fuc(a1-6)]GlcNAc
How it was run: as §1

[19] = molecular target: Gal(b1-3)GlcNAc(b1-6)GalNAc
How it was run: as §1

[20] = molecular target: Gal(b1-4)GlcNAc(b1-2)Man(a1-3)[Gal(b1-4)GlcNAc(b1-2)Man(a1-6)]Man(b1-4)GlcNAc(b1-4)GlcNAc
How it was run: as §1

[21] = molecular target: Gal(b1-4)GlcNAc(b1-2)Man(a1-6)[Man(a1-3)]Man(b1-4)GlcNAc(b1-4)GlcNAc
How it was run: as §1

[22] = molecular target: Gal(b1-4)GlcNAc(b1-2)[Gal(b1-4)GlcNAc(b1-6)]Man(a1-6)[Gal(b1-4)GlcNAc(b1-2)Man(a1-3)]Man(b1-4)GlcNAc(b1-4)[Fuc(a1-6)]GlcNAc
How it was run: as §1

[23] = molecular target: Gal(b1-4)GlcNAc(b1-3)Gal(b1-4)GlcNAc(b1-2)Man(a1-3)[Gal(b1-4)GlcNAc(b1-3)Gal(b1-4)GlcNAc(b1-2)Man(a1-6)]Man(b1-4)GlcNAc(b1-4)GlcNAc
How it was run: as §1

[24] = molecular target: Gal(b1-4)GlcNAc(b1-3)Gal(b1-4)GlcNAc(b1-3)Gal(b1-4)GlcNAc(b1-3)Gal(b1-4)GlcNAc(b1-3)Gal(b1-4)GlcNAc(b1-3)Gal(b1-4)GlcNAc(b1-2)Man(a1-3)[Gal(b1-4)GlcNAc(b1-3)Gal(b1-4)GlcNAc(b1-3)Gal(b1-4)GlcNAc(b1-3)Gal(b1-4)GlcNAc(b1-3)Gal(b1-4)GlcNAc(b1-3)Gal(b1-4)GlcNAc(b1-2)Man(a1-6)]Man(b1-4)GlcNAc(b1-4)GlcNAc
How it was run: as §1

[25] = molecular target: Gal(b1-4)GlcNAc(b1-3)GalNAc
How it was run: as §1

[26] = molecular target: Gal3S(b1-4)[Fuc(a1-3)]Glc6S
How it was run: as §1

GalNAc(b1-3)GlcNAc = molecular target: GalNAc(b1-3)GlcNAc
How it was run: as §1

GalNAc(b1-4)Gal(b1-4)Glc = molecular target: GalNAc(b1-4)Gal(b1-4)Glc
How it was run: as §1

[27] = molecular target: GlcA3S(b1-3)Gal(b1-4)GlcNAc(b1-3)Gal(b1-4)Glc
How it was run: as §1

[28] = molecular target: GlcNAc(a1-4)Gal(b1-4)GlcNAc(b1-3)Gal(b1-4)GlcNAc
How it was run: as §1

[29] = molecular target: GlcNAc(b1-2)Man(a1-3)[GlcNAc(b1-4)][GlcNAc(b1-2)Man(a1-6)]Man(b1-4)GlcNAc(b1-4)GlcNAc
How it was run: as §1

GlcNAc(b1-3)Fuc = molecular target: GlcNAc(b1-3)Fuc
How it was run: as §1

[30] = molecular target: GlcNAc(b1-3)Gal(b1-4)GlcNAc(b1-2)Man(a1-3)[GlcNAc(b1-3)Gal(b1-4)GlcNAc(b1-2)Man(a1-6)]Man(b1-4)GlcNAc(b1-4)GlcNAc
How it was run: as §1

[31] = molecular target: GlcNAc(b1-3)Gal(b1-4)GlcNAc(b1-2)[GlcNAc(b1-3)Gal(b1-4)GlcNAc(b1-6)]Man(a1-6)[GlcNAc(b1-3)Gal(b1-4)GlcNAc(b1-2)Man(a1-3)]Man(b1-4)GlcNAc(b1-4)GlcNAc
How it was run: as §1

[32] = molecular target: GlcNAc(b1-3)Gal(b1-4)GlcNAc(b1-3)Gal(b1-4)GlcNAc(b1-3)Gal(b1-4)GlcNAc(b1-3)Gal(b1-4)GlcNAc(b1-2)[GlcNAc(b1-3)Gal(b1-4)GlcNAc(b1-3)Gal(b1-4)GlcNAc(b1-3)Gal(b1-4)GlcNAc(b1-3)Gal(b1-4)GlcNAc(b1-6)]Man(a1-6)[GlcNAc(b1-3)Gal(b1-4)GlcNAc(b1-3)Gal(b1-4)GlcNAc(b1-3)Gal(b1-4)GlcNAc(b1-3)Gal(b1-4)GlcNAc(b1-2)Man(a1-3)]Man(b1-4)GlcNAc(b1-4)[Fuc(a1-6)]GlcNAc
How it was run: as §1

[33] = molecular target: GlcNAc6S(b1-3)Gal(b1-4)GlcNAc
How it was run: as §1

[34] = molecular target: Man(a1-2)Man(a1-3)[Man(a1-2)Man(a1-6)]Man(a1-6)[Man(a1-2)Man(a1-2)Man(a1-3)]Man
How it was run: as §1

MurNAc(b1-4)GlcNAc = molecular target: MurNAc(b1-4)GlcNAc
How it was run: as §1

[35] = molecular target: Neu5Ac(a2-3)Gal(b1-3)GalNAc(b1-4)[Neu5Ac(a2-8)Neu5Ac(a2-3)]Gal(b1-4)Glc
How it was run: as §1

[36] = molecular target: Neu5Ac(a2-3)Gal(b1-3)GlcNAc
How it was run: as §1

[37] = molecular target: Neu5Ac(a2-3)Gal(b1-3)[Neu5Ac(a2-6)]GlcNAc(b1-3)[Fuc(a1-3)[Gal(b1-4)]GlcNAc(b1-6)]Gal(b1-4)Glc
How it was run: as §1

[38] = molecular target: Neu5Ac(a2-3)Gal(b1-4)GlcNAc(b1-2)[Neu5Ac(a2-3)Gal(b1-4)GlcNAc(b1-6)]Man(a1-6)[Neu5Ac(a2-3)Gal(b1-4)GlcNAc(b1-2)Man(a1-3)]Man(b1-4)GlcNAc(b1-4)GlcNAc
How it was run: as §1

[39] = molecular target: Neu5Ac(a2-3)Gal(b1-4)GlcNAc(b1-6)[Neu5Ac(a2-3)Gal(b1-3)]GalNAc
How it was run: as §1

[40] = molecular target: Neu5Ac(a2-3)Gal(b1-4)[Fuc(a1-3)]GlcNAc(b1-3)GalNAc
How it was run: as §1

[41] = molecular target: Neu5Ac(a2-6)Gal(b1-4)GlcNAc(b1-2)Man(a1-6)[Man(a1-3)]Man(b1-4)GlcNAc(b1-4)GlcNAc
How it was run: as §1

[42] = molecular target: Neu5Ac(a2-8)Neu5Ac(a2-3)[Gal(b1-3)GalNAc(b1-4)]Gal(b1-4)Glc
How it was run: as §1

B1: RobpsCRA (Robinia pseudoacacia) (protein)
chain: IKGGYWYSGSGLAVSDINPSHFTHLFCAFADLDPNTNKLTISSSNAAAFSTFTQTVRAKNPSVKTLLSIGGGGGRALAAVFANMASQASRRKSFIDSSIQLARRNNFHGLDLDWEYPSSDIDKTNFASLIREWRAAVATESSTSGTPALLLSAAVGGSDQITPLKYYPGEAIANNLDWVNVMTYDLYTSDSYPTLTQPPAPLFYPRGIFSADEGITKWIQSGVPESKLALGLPFYGFKWRLSDPNNHGLFAPATQGLGAVKYKDIVNTGGQVEFDSTYVTNYCFKGTDWYGYDDTQSISAKVAYAKQRGLFGYFAWHIEQDSNWALS
[1]
  glycan array binding signal (z-score): -0.523
Fuc(a1-2)Gal(b1-4)Glc
  glycan array binding signal (z-score): 0.123
[2]
  glycan array binding signal (z-score): -0.573
[3]
  glycan array binding signal (z-score): -0.447
[4]
  glycan array binding signal (z-score): -0.684
[5]
  glycan array binding signal (z-score): -0.163
[6]
  glycan array binding signal (z-score): -0.584
[7]
  glycan array binding signal (z-score): -0.132
[8]
  glycan array binding signal (z-score): -0.375
[9]
  glycan array binding signal (z-score): 16.3
[10]
  glycan array binding signal (z-score): 0.084
[11]
  glycan array binding signal (z-score): -0.504
[12]
  glycan array binding signal (z-score): 0.763
Fuc(a1-4)GlcNAc
  glycan array binding signal (z-score): -0.31
[13]
  glycan array binding signal (z-score): -0.356
[14]
  glycan array binding signal (z-score): 1.85
[15]
  glycan array binding signal (z-score): 0.418
Gal(b1-2)Gal
  glycan array binding signal (z-score): -0.839
[16]
  glycan array binding signal (z-score): 0.121
[17]
  glycan array binding signal (z-score): -0.739
[18]
  glycan array binding signal (z-score): 0.989
[19]
  glycan array binding signal (z-score): -0.441
[20]
  glycan array binding signal (z-score): -0.393
[21]
  glycan array binding signal (z-score): 0.031
[22]
  glycan array binding signal (z-score): 1.6
[23]
  glycan array binding signal (z-score): 1.01
[24]
  glycan array binding signal (z-score): 2.18
[25]
  glycan array binding signal (z-score): 0.32
[26]
  glycan array binding signal (z-score): 1.65
GalNAc(b1-3)GlcNAc
  glycan array binding signal (z-score): 0.418
GalNAc(b1-4)Gal(b1-4)Glc
  glycan array binding signal (z-score): 0.371
[27]
  glycan array binding signal (z-score): 2.45
[28]
  glycan array binding signal (z-score): 1.54
[29]
  glycan array binding signal (z-score): -0.359
GlcNAc(b1-3)Fuc
  glycan array binding signal (z-score): -0.426
[30]
  glycan array binding signal (z-score): -0.142
[31]
  glycan array binding signal (z-score): 1.5
[32]
  glycan array binding signal (z-score): 1.28
[33]
  glycan array binding signal (z-score): -0.663
[34]
  glycan array binding signal (z-score): 0.574
MurNAc(b1-4)GlcNAc
  glycan array binding signal (z-score): -0.389
[35]
  glycan array binding signal (z-score): -0.829
[36]
  glycan array binding signal (z-score): 0.156
[37]
  glycan array binding signal (z-score): -0.376
[38]
  glycan array binding signal (z-score): -0.526
[39]
  glycan array binding signal (z-score): -0.478
[40]
  glycan array binding signal (z-score): 1.49
[41]
  glycan array binding signal (z-score): 1.67
[42]
  glycan array binding signal (z-score): 0.946
